Assay outcomes (PubChem)
mut p53 react = restores mutant p53 pathway signaling in SW480 cells. SW480 PUMA-promoter luciferase, p53 mutant reactivation. AID 624151. 28,000 tested, 1.5% active. activation, % at 9.98 µM; in the data active = activation above about 52%; inconclusive = no clear call, values can overlap the other calls
ID4 SMM = ID4 (human) binding; P47928; small molecule microarray, Flag-ID4 binding, fluorescence F/B; calls only; 31,000 tested, 1.2% active; call rule not given here;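 note: a binder raises fluorescence above local background on the spot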
Target sequence (P47928 whole entry, looked up): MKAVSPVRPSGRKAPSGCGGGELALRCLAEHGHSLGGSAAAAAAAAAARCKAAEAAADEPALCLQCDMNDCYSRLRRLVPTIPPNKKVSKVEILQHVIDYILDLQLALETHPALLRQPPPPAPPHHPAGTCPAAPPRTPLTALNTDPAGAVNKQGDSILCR
Starred values were filed as active, the others as inactive; i = inactive; ? = inconclusive; . = not tested or not shown; + = active, no number. Most compounds without a hit are left out; they make up all but 2.2% or so of the library.

SMILES	mut p53 react	ID4 SMM
COc1ccccc1OCC(O)Cn1cnc2ccccc21 (stereo not given)	30.2	i
OC(CNCc1ccc(Cl)cc1Cl)Cn1c(-c2ccc(F)cc2)cc2ccccc21 (stereo not given)	10.7	i
COc1ccc(NC(=O)COc2ccccc2Cl)cc1NC(=O)c1ccco1	36.3	i
C[C@@H]1O[C@@H](O[C@H]2[C@@H]3C=CO[C@@H](O[C@@H]4O[C@H](CO)[C@@H](O)[C@H](O)[C@H]4O)[C@@H]3[C@@]3(CO)O[C@@H]23)[C@H](O)[C@H](OC(=O)/C=C/c2ccc(O)cc2)[C@H]1O	-18.4	.
C=C[C@]1(C)CC[C@H]([C@H](C)C(=O)/C=C/C(C)(C)O)O1	.	i
CN(Cc1ccccc1)CC1CC(c2ccccc2)OC(c2ccc(NC(=O)CCCCCCC(=O)O)cc2)O1 (stereo not given)	.	+
CCn1c(SCC(=O)Nc2cccc(Br)c2)nnc1-c1ccco1	9.9	i
Cc1cc(C)cc(OCC(=O)Nc2cccc(-c3nc4ccccc4o3)c2)c1	9.2	i
O=C(Nc1cccnc1)c1nc2ncccn2n1	-0.7	i
CCN(CC)C(=O)c1cc(-c2ccc(Cl)c(Cl)c2)on1	72.4*	i
Clc1ccc(SCc2csc(-c3ccsc3)n2)cc1	60.8*	i
C=C(C(=O)O)C(CCCCCCO)C(=O)O (stereo not given)	-5.4	+
c1ccc(CCn2c3ccccc3c3nnc(SCc4ccc5nonc5c4)nc32)cc1	61.5*	i
O=C(CS(=O)c1ccccc1[N+](=O)[O-])Nc1cccc(C(F)(F)F)c1 (stereo not given)	70.5*	i
COc1ccc(NC(=O)CN(C)S(=O)(=O)c2ccc(C)cc2)cc1OC	-1.7	i
CCCn1cnc2cc(NCc3ccccn3)ccc21	77.5*	i
COc1ccc(NC(=O)CN(c2cc(Cl)cc(Cl)c2)S(C)(=O)=O)cc1Cl	5.5	i
COC(=O)C(CC#Cc1ccc2c(c1)[C@]1(C(=O)N2)[C@H](C(N)=O)[C@H]2C(=O)O[C@H](c3ccccc3)[C@H](c3ccccc3)N2[C@@H]1c1ccc(O)cc1)C(=O)OC	.	i
CCn1c2ccccc2n2c(SCC(=O)Nc3ccc(Cl)cc3)nnc12	24.7	i
CN1/C(=C\C=C2\C(=O)Oc3ccccc3C2=O)C(C)(C)c2ccccc21	105.5*	i
CCOCCCNc1nc2c([nH]1)c(=O)n(C)c(=O)n2C	-5.6	i
COC(=O)c1ccc(NC(=O)CSc2nnc(-c3ccc(NC(C)=O)cc3)n2C)cc1	-14.5	+
Cc1cccc(OCC(=O)Nc2cccc(-c3nc4cc(C)ccc4o3)c2)c1	86.1*	i
CCc1cc2c(SCC(N)=O)ncnc2s1	-15.1	i
CCCn1c2ccccc2c2nnc(SCCC(=O)O)nc21	6.8	i
SMILES	mut p53 react	ID4 SMM
O=C(Nc1sc2c(c1C(=O)NCc1cccnc1)CCCC2)c1ccco1	28.9	i
COc1ccc(NC(=O)c2ccco2)cc1NC(=O)C(C)Oc1ccc(Cl)cc1Cl (stereo not given)	-9.5	i
CCc1ccc2oc(-c3cccc(NC(=O)COc4ccccc4)c3)nc2c1	82.0*	i
O=C(CC1(O)C(=O)N(Cc2cccc3ccccc23)c2ccccc21)c1ccccn1 (stereo not given)	-5.7	i
COc1cccc(NC(=O)CCCC(=O)O)c1	-9.6	i
C[C@@H]1O[C@@H](O[C@@H]2[C@@H](O)[C@H](Oc3c(-c4ccc(O)cc4)oc4cc(O)cc(O)c4c3=O)O[C@H](CO)[C@H]2O)[C@H](O)[C@H](O)[C@H]1O	.	i
CCn1c(NCc2ccccc2O)nc2ccccc21	61.6*	i
O=C(CSc1nnc(-c2cccnc2)n1-c1ccccc1)Nc1ccc(Oc2ccccc2)cc1	2.7	i
C[C@H]1CN([C@@H](C)CO)C(=O)c2cc(-c3cccnc3)cnc2O[C@@H]1CN(C)C(=O)C1CCOCC1	4.6	.
CC(C)(OC(=O)c1ccccc1)[C@@H]1Cc2cc3ccc(=O)oc3cc2O1	13.0	i
CC(=O)C1=C(C)Nc2ncnn2C1c1ccccc1[N+](=O)[O-] (stereo not given)	1.9	i
COc1ccc(S(=O)(=O)NC2CCN(Cc3ccc(OCCO)cc3)CC2)cc1	.	i
CS(=O)(=O)Nc1ccc(C(=O)NCc2cccnc2)cc1	8.4	i
CCn1c(SCC(=O)Nc2ccc(C(N)=O)cc2)nnc1-c1ccc(F)cc1	-4.8	+
O=C(CN1CCN(S(=O)(=O)c2cccc([N+](=O)[O-])c2)CC1)Nc1cc(Cl)ccc1Cl	26.3	i
c1cncc(-c2nn3c(C4COc5ccccc5O4)nnc3s2)c1 (stereo not given)	2.9	i
C[C@@H]1CN([C@H](C)CO)C(=O)c2cc(-c3ccncc3)cnc2O[C@H]1CN(C)C(=O)NC1CCCC1	5.3	+
Cc1cccc(OCC(=O)Nc2ccccc2N2CCN(S(C)(=O)=O)CC2)c1C	-11.1	i
COc1cc(NC(=O)C(C)Oc2ccc(Cl)cc2Cl)ccc1NC(=O)c1ccco1 (stereo not given)	67.1*	i
CC(C)(C)NC(=S)N1CCSCC1	3.4	i
CCCCn1c(SCC(N)=O)nc2c1c(=O)n(C)c(=O)n2C	-5.7	i
COC(=O)CCCCCCC(=O)Nc1ccc(C=O)cc1	.	i
CN(C)CCCC[C@@H]1NC(=O)[C@H]2C[C@@H](C(=O)NCc3ccc(F)cc3)[C@@H](c3ccc(O)cc3)N2C1=O	.	i
Cc1ccc2nsnc2c1S(=O)(=O)N1CCN(CCc2ccccc2)CC1	-1.0	i
Cn1c(SCC(=O)Nc2ccc(Oc3ccccc3)cc2)nnc1-c1ccccn1	9.9	i
SMILES	mut p53 react	ID4 SMM
O=C(NCc1ccc(F)cc1)[C@H]1C[C@H]2C(=O)N[C@@H](Cc3ccccc3)C(=O)N2[C@H]1c1cccc(OCCO)c1	.	+
O=C(CSc1n[nH]c(-c2ccccc2Cl)n1)c1ccc(O)c(O)c1	13.6	i
Cc1ccc(-c2nc(SCC(=O)c3ccccc3)n[nH]2)cc1	43.5	i
Cc1cc(Cl)ccc1OCC(=O)Nc1cccc(NC(=O)c2ccccc2Cl)c1	37.6	i
C[C@H](CO)N1C[C@H](C)[C@@H](CN(C)Cc2ccc3c(c2)OCO3)Oc2cc(-c3cccc(C(=O)N(C)C)c3)ccc2S1(=O)=O	-35.2	.
O=C(COc1ccc(S(=O)(=O)N2CCCC2)cc1Cl)Nc1ccccc1F	6.4	i
CC(=O)O[C@@]1(C)C[C@@H](OC(=O)/C=C/c2ccc(O)cc2)[C@@H]2C(C(=O)O)=COC(O[C@@H]3O[C@H](CO)[C@@H](O)[C@H](O)[C@H]3O)[C@@H]21 (stereo not given in full)	-17.4	.
O=C(O)c1cn(C2CC2)c2cc(N3CCNCC3)c(F)cc2c1=O	.	i
C[C@@H]1CN([C@H](C)CO)C(=O)c2cc(-c3ccncc3)cnc2O[C@@H]1CN(C)C(=O)C1CCOCC1	13.3	+
COC(=O)c1ccccc1NC(=O)C(C)(C)Oc1ccc(Cl)cc1	15.7	i
C[C@@H]1CN([C@@H](C)CO)C(=O)c2cc(-c3ccncc3)cnc2O[C@H]1CN(C)Cc1ccc(Oc2ccccc2)cc1	-17.6	+
O=C(Nc1ccccc1C(=O)NCc1ccco1)c1ccccc1Cl	-0.3	i
CCOC(=O)c1c(NC(=O)COc2ccccc2C)sc2c1CCC2	26.7	i
CNC[C@@H]1Oc2ncc(C#Cc3ccc(OC)c(OC)c3)cc2C(=O)N([C@H](C)CO)C[C@@H]1C	1.6	+
COc1ccc(OCC(=O)Nc2cccc(Cl)c2N2CCOCC2)cc1	8.0	i
N#Cc1ccc(NC(=O)c2ccc(Br)o2)cc1	63.9*	i
CCCCC/C=C\C/C=C\CCCCCCCC(=O)NCC(=O)O	.	+
Cc1ccc(S(=O)(=O)NC2CCN(Cc3ccc(OCCO)cc3)CC2)cc1	.	+
O=C(O)CCCC(=O)Nc1ccc(Cl)c(Cl)c1	-11.2	i
Cc1ccc2oc(-c3cccc(NC(=O)COc4ccc5ccccc5c4)c3)nc2c1	81.6*	i
Cc1csc(SCC(=O)Nc2ccc3c(c2)OCCO3)n1	60.8*	i
Cc1ccc(-c2cc(C(=O)NCCCN3CCOCC3)no2)cc1	-10.9	i
Cc1ccc(-c2nc3ccccc3s2)cc1NC(=O)COc1ccc(Cl)cc1	2.2	i
COc1ccccc1OCC(=O)Nc1oc(-c2ccccc2)c(-c2ccccc2)c1C#N	-13.2	+
